Test results reported in PubChem BioAssay (NCATS).
Values joined by “and” are separate entries in the source; they are usually repeats but may differ in a detail not shown here. Identical values can stand only once. Inconclusive results are not listed. Active and inactive are the calls of the source. Unless noted, calls come from the whole dose curve; as a rule, active = well fitted curve in the direction sought with a large enough effect; inconclusive = small, poorly fitted or top-dose-only effect, or another doubt; inactive = no such curve, though single readings can be large; an effect the other way counts as inactive or inconclusive.

What was measured:
[1] = biological target: Cellular tumor antigen p53 (Homo sapiens) (UniProt P04637); assay: Primary qHTS for small molecule compounds that upregulate eGFP-tagged delta133p53alpha (in N-terminal) cells. (AID 2060322); details: NCI-H358 eGFP-delta133p53alpha fluorescence, 24 h; activation: active compounds read high;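 note: series mostly up to about 56 µM; 0% = DMSO vehicle and 100% = reference activator; nearly all actives have a fitted effect of over 75% in size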
Sequence of Cellular tumor antigen p53 (Homo sapiens) (P04637 whole entry, looked up): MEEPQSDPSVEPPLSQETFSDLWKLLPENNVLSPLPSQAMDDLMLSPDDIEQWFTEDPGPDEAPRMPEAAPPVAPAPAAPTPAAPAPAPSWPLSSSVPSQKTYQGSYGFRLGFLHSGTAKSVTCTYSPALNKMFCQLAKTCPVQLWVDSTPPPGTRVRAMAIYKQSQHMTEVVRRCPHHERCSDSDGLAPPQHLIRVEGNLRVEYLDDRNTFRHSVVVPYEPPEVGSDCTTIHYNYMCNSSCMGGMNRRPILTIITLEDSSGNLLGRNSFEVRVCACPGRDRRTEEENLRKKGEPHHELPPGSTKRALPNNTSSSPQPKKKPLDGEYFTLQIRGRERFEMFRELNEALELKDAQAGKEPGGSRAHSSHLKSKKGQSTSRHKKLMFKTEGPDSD
Method in brief: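 NCI-H358 cells pre-induced 24 h with 10 ng/ml doxycycline to express N-terminal eGFP-delta133p53alpha, then dosed 24 h at 37C without doxycycline; fixed, Hoechst-stained, GFP intensity by laser scanning cytometry, normalized to DMSO (0%) and 57.5 uM 5-azacytidine (100%).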

[2] = BET inhibitor-based combinations targeting novel dependencies in MECOM-rearranged (r) AML: MV-4-11 cell line (AID 2202233); note: nearly all actives have a fitted effect of over 45% in size; note: potency is the fitted concentration of half-maximal effect
Method in brief: (§1)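 Each compound is tested in an 11-point concentration series against 500 seeded cells/well for 48 hr. The luminescent viability signal is normalized to DMSO and blank wells, then reduced to AUC and a cell-line-centred Z-AUC.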

[3] = BET inhibitor-based combinations targeting novel dependencies in MECOM-rearranged (r) AML: HNT-34 cell line (AID 2202234); note: nearly all actives have a fitted effect of over 35% in size; note: potency is the fitted concentration of half-maximal effect
Method in brief: as §1

[4] = BET inhibitor-based combinations targeting novel dependencies in MECOM-rearranged (r) AML: UCSD-AML1 cell line (AID 2202235); note: nearly all actives have a fitted effect of over 40% in size; note: potency is the fitted concentration of half-maximal effect
Method in brief: as §1

[5] = BET inhibitor-based combinations targeting novel dependencies in MECOM-rearranged (r) AML: AML-194 cell line (AID 2202237; note: nearly all actives have a fitted effect of over 40% in size; note: potency is the fitted concentration of half-maximal effect)
Method in brief: (§2)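 A 48 hr incubation preceded viability reading by CellTiter-Glo, with 15 min room-temperature development. Dose series had 11 points; normalization used DMSO and empty wells; AUC was computed and mean-centered per line as Z-AUC.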

[6] = BET inhibitor-based combinations targeting novel dependencies in MECOM-rearranged (r) AML: AML-191 cell line (AID 2202236; note: nearly all actives have a fitted effect of over 35% in size; note: potency is the fitted concentration of half-maximal effect)
Method in brief: as §2

[7] = biological target: Cellular tumor antigen p53 (Homo sapiens) (UniProt P04637); assay: Primary qHTS for small molecule compounds that upregulate eGFP-tagged delta133p53alpha (in C-terminal) cells. (AID 2060324); note: potency is the fitted concentration of half-maximal effect
Method in brief: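 NCI-H358 cells pre-induced 24 h with 100 ng/ml doxycycline to express delta133p53alpha-eGFP, then dosed in doxycycline-free medium for 24 h at 37C. Fixed, Hoechst-stained; GFP intensity by laser scanning cytometry, normalized to DMSO wells.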

[8] = biological target: Aldehyde dehydrogenase, mitochondrial (Homo sapiens) (UniProt P05091); assay: qHTS for Inhibitors of the Aldehyde Dehydrogenase Family (ALDH2) Validation screens (AID 2061302; active = well fitted inhibition curve with a large enough effect; title and protocol of this record describe different tests; note: potency is the fitted concentration of half-maximal effect)
[9] = biological target: Retinaldehyde dehydrogenase 3 (Homo sapiens) (UniProt P47895); assay: qHTS for Inhibitors of the Aldehyde Dehydrogenase Family (ALDH1A3) Validation screen (AID 2061312); note: % is set by controls: 0 for no effect and ±100 for the full control effect; nearly all actives have a fitted effect of over 45% in size
[10] = biological target: Aldehyde dehydrogenase, mitochondrial (Homo sapiens) (UniProt P05091); assay: qHTS for Inhibitors of the Aldehyde Dehydrogenase Family (ALDH2) Confirmatory screens (AID 2061303; active = well fitted inhibition curve with a large enough effect; title and protocol of this record describe different tests; note: potency is the fitted concentration of half-maximal effect; nearly all actives have a fitted effect of over 45% in size)
[11] = qHTS for Inhibitors of the Aldehyde Dehydrogenase Family (ALDH1A2, ALDH1A3, ALDH2, ALDH3A1) (AID 2061307); note: test system not described further here; potency is the fitted concentration of half-maximal effect; nearly all actives have a fitted effect of over 50% in size
[12] = biological target: Aldehyde dehydrogenase, mitochondrial (Homo sapiens) (UniProt P05091); assay: qHTS for Inhibitors of the Aldehyde Dehydrogenase Family (ALDH2) Primary screen (AID 2061308); note: nearly all actives have a fitted effect of over 55% in size; note: potency is the fitted concentration of half-maximal effect
[13] = biological target: Retinaldehyde dehydrogenase 3 (Homo sapiens) (UniProt P47895); assay: qHTS for Inhibitors of the Aldehyde Dehydrogenase Family (ALDH1A3) Confirmatory screens (AID 2061311); note: potency is the fitted concentration of half-maximal effect; nearly all actives have a fitted effect of over 60% in size
[14] = biological target: Retinal dehydrogenase 2 (Homo sapiens) (UniProt O94788); assay: qHTS for Inhibitors of the Aldehyde Dehydrogenase Family (ALDH1A2) Confirmation screens (AID 2061314); note: potency is the fitted concentration of half-maximal effect; nearly all actives have a fitted effect of over 65% in size
[15] = biological target: Aldehyde dehydrogenase 1A1 (Homo sapiens) (UniProt P00352); assay: qHTS for Inhibitors of the Aldehyde Dehydrogenase Family (ALDH1A1) Confirmatory screens (AID 2061316); note: potency is the fitted concentration of half-maximal effect; nearly all actives have a fitted effect of over 65% in size
[16] = BET inhibitor-based combinations targeting novel dependencies in MECOM-rearranged (r) AML: SET-2 cell line (AID 2202231); details: SET-2 AML cells viability, CellTiter-Glo luminescence, 48 h; viability: active compounds read low, concentration not given here; note: nearly all actives have a fitted effect of over 35% in size; note: potency is the fitted concentration of half-maximal effect;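 for viability: plate controls were DMSO treated cells for no effect and wells without cells for full effect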
Method in brief: as §2

[17] = BET inhibitor-based combinations targeting novel dependencies in MECOM-rearranged (r) AML: OCI-AML3 cell line (AID 2202232); details: Potency: OCI-AML3 viability; note: nearly all actives have a fitted effect of over 35% in size; note: potency is the fitted concentration of half-maximal effect
Method in brief: as §2

[18] = biological target: Retinaldehyde dehydrogenase 3 (Homo sapiens) (UniProt P47895); assay: qHTS for Inhibitors of the Aldehyde Dehydrogenase Family (ALDH1A3) Primary screen (AID 2061315);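 note: plate controls were DMSO vehicle for no effect and reference inhibitor for full effect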

O=C1CCc2ccc(OCCCCN3CCN(c4cccc(Cl)c4Cl)CC3)cc2N1
active: Potency [2] 16.6 µM | Potency [3] 20.9 µM | Potency [4] 23.5 µM | Potency [5] 26.3 µM
inactive: activation [1] -4.19%

C[N+](C)([O-])CCNc1ccc(NCC[N+](C)(C)[O-])c2c1C(=O)c1c(O)ccc(O)c1C2=O
active: Potency [2] 0.468 µM | Potency [4] 9.34 µM
inactive: activation [1] 9.32%

COc1cc2ncn(-c3cc(OCc4ccccc4S(C)(=O)=O)c(C#N)s3)c2cc1OC
inactive: activation [1] -10.5% | Potency [2] | Potency [3] | Potency [6] | Potency [5]

CCc1c(O)cc(O)c(C(=O)c2ccc(OCCN3CCOCC3)c(OC)c2)c1CC(=O)N(CCOC)CCOC
active: Potency [3] 0.662 µM | Potency [4] 0.263 µM
inactive: activation [1] 38.5%

CCCCC(=O)O[C@]1(C(=O)CO)[C@@H](C)C[C@H]2[C@@H]3CCC4=CC(=O)C=C[C@]4(C)[C@@]3(F)[C@@H](O)C[C@@]21C
inactive: activation [1] 8.12% | Potency [4]
active: Potency [3] 14.8 µM | Potency [6] 0.0132 µM

Cc1ccc(NC(=O)c2ccc(CN3CCN(C)CC3)cc2)cc1Nc1nc(-c2cccnc2)cs1
inactive: activation [1] 4.59% | Potency [4]
active: Potency [3] 5.25 µM

S=P(N1CC1)(N1CC1)N1CC1
active: Potency [2] 20.9 µM | Potency [6] 26.3 µM
inactive: activation [1] 31.6%

Cn1cnc2c(NCc3ccccc3)nc(NCCO)nc21
inactive: Potency [7] | Potency [8] | Potency [9]

COc1cc(C(O)C(=O)O)ccc1O (configuration not stated)
inactive: Potency [7] | Potency [8] | Potency [9]

CC(C)Cc1ccc([C@H](C)C(=O)O)cc1
inactive: Potency [7] | Potency [8] | Potency [9]

COc1ccc(CCn2nnnc2C2(c3ccc(C)cc3)CC2)cc1
inactive: Potency [7] | Potency [8] | Potency [9]

Cc1ccccc1/C=C/C1=NCCN1
inactive: Potency [7] | Potency [8] | Potency [9]

CC(C)N(CCC(=O)c1ccc2ccccc2c1)Cc1ccccc1
active: Potency [7] 23.9 µM | Potency [8] 355 nM and 2.51 µM | Potency [10] 3.16 µM | Potency [11] 0.0127 µM | Potency [12] 0.251 µM | Potency [13] 0.283 µM | Potency [14] 0.0565 µM | Potency [15] 0.0449 µM | Potency [16] 8.33 µM | Potency [17] 4.17 µM | Potency [2] 2.09 µM | Potency [3] 5.25 µM | Potency [4] 4.17 µM | Potency [6] 6.61 µM | Potency [5] 7.42 µM

C[C@H](O)C(=O)C1=Nc2c(nc(N)[nH]c2=O)NC1
inactive: Potency [7] | Potency [8] | Potency [9]

CC(C)(C)c1ccc(/C=C/C(=O)Nc2ccc3c(c2)OCCO3)cc1
inactive: Potency [7] | Potency [8] | Potency [9]

COc1ccc(/C=C2\COc3ccc(C)cc3C2=O)cc1O
inactive: Potency [8] | Potency [9]
active: Potency [7] 13.5 µM

CNCC(O)c1ccc(O)c(O)c1 (configuration not stated)
inactive: Potency [7] | Potency [8]

N[C@@H](COP(=O)(O)O)C(=O)O
inactive: Potency [7] | Potency [8] | Potency [9]

CC(C)c1cccc(C(C)C)c1N1C(=O)c2ccc(O)cc2C1=O
inactive: Potency [7] | Potency [8] | Potency [9]

CC(C)C(=O)c1c(C(C)C)nn2ccccc12
inactive: Potency [7] | Potency [8] | Potency [9]

CN(C)CCCC1(c2ccc(F)cc2)OCc2cc(C#N)ccc21 (configuration not stated)
inactive: Potency [7] | Potency [8] | Potency [12] | Potency [9] | Potency [18]

COc1ccc2c(c1)CCC1C2CC[C@@]2(C)C1CC[C@@H]2NCCCCCCN1C(=O)C=CC1=O (some centres not stated)
inactive: Potency [7] | Potency [8] | Potency [9]

CCN(CC)CCCCNc1ncc2cc(-c3c(Cl)cccc3Cl)c(NC(=O)NC(C)(C)C)nc2n1
inactive: Potency [7] | Potency [8] | Potency [12] | Potency [9] | Potency [18]

CN(C(=O)CCCOc1ccc2[nH]c(=O)ccc2c1)C1CCCCC1
inactive: Potency [7] | Potency [8] | Potency [9]

O=C(c1ccc(F)cc1)C1CCN(CCn2c(=O)[nH]c3ccccc3c2=O)CC1
inactive: Potency [7] | Potency [8] | Potency [12] | Potency [9] | Potency [18]

CCCc1nn(C)c2c(=O)[nH]c(-c3cc(S(=O)(=O)N4CCN(C)CC4)ccc3OCC)nc12
inactive: Potency [7] | Potency [8] | Potency [12] | Potency [9] | Potency [18] | viability [16] 114% | Potency [17] | Potency [2] | Potency [3] | Potency [4] | Potency [6]

C=CCc1cccc(C=NNC(=O)CN2CCN(Cc3ccccc3)CC2)c1O
inactive: Potency [7] | Potency [8] | Potency [9]

CN1C(=O)CC[C@H]1c1cccnc1
inactive: Potency [7] | Potency [8] | Potency [9]

Cc1ccc(S(=O)(=O)/C=C/C#N)cc1
inactive: Potency [9]
active: Potency [7] 30.1 µM | Potency [8] 398 nM
